Measured values as given in PubChem BioAssay (NCATS).
Records with an inconclusive call do not appear. Calls come from the whole dose curve; as a rule, active = well fitted activation curve with a large enough effect in the main read-out, with a control signal flat (not every such curve was filed as active); inconclusive = small, poorly fitted or top-dose-only effect, or effect the other way, or a change in a side signal; inactive = flat fitted curve, though single readings scatter.

Target: 3',5'-cyclic-AMP phosphodiesterase 4B (Homo sapiens) (UniProt Q07343)
Sequence (Q07343 whole entry, looked up): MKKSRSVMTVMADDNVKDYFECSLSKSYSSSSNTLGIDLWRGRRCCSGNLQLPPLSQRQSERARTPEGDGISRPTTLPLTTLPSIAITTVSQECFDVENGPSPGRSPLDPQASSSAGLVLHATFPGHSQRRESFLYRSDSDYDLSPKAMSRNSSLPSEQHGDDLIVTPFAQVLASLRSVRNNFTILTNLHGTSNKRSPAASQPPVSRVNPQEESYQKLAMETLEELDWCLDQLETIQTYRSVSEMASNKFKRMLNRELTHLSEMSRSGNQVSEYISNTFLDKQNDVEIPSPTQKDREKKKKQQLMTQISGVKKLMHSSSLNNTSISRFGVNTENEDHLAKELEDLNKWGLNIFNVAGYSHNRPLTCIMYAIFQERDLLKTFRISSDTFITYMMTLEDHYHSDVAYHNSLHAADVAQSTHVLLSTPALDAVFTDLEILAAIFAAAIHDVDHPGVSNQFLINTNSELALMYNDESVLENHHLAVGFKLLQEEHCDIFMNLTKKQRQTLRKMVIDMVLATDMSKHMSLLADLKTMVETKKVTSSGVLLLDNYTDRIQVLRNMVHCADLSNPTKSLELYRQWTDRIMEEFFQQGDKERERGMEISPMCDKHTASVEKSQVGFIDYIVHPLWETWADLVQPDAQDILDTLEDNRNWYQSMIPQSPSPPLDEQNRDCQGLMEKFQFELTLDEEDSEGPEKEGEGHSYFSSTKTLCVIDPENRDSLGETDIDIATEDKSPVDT
Assay: qHTS Assay for Inhibitors of PDE-IV (AID 607); note: % of control where 0% means no effect
Details: HEK293 ACTOne CNG channel cells, membrane potential fluorescence; series mostly up to 22.9 µM; activation (PDE inhibition): at the top concentration
Method in brief: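 Live HEK293 cells with a modified cyclic nucleotide-gated (CNG) channel report intracellular cAMP via membrane-potential dye fluorescence (ex 535/em 590 nm). Endogenous PDE-IV was targeted. Compounds were tested at up to 22.9 uM final; RO 20-1724 100 uM served as control.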

Activation (PDE inhibition), inactive:
CC(C)C[C@@H](CC(=O)N[C@@H](CCCN)CC(=O)N[C@@H]1CCCC[C@H]1C(=O)N[C@H](CC(=O)N[C@@H](CCC(=O)O)CC(=O)O)Cc1c[nH]c2ccccc12)NC(=O)[C@@H]1CCCC[C@H]1N 4.95%
CC(C)C[C@@H](CC(=O)N[C@@H](CCC(=O)O)CC(=O)O)NC(=O)[C@@H]1CCCC[C@H]1NC(=O)C[C@H](CCCN)NC(=O)C[C@H](CO)NC(=O)[C@@H]1CCCC[C@H]1N -19.9%
CC(C)[C@@H](CC(=O)N[C@@H]1CCNC[C@H]1C(=O)N[C@H](CC(=O)N[C@@H](CCC(=O)O)CC(=O)O)Cc1c[nH]c2ccccc12)NC(=O)C[C@H](Cc1c[nH]c2ccccc12)NC(=O)[C@@H]1CNCC[C@H]1N -5.87%
CC(C)C[C@@H](CC(=O)N[C@@H](CCC(=O)O)CC(=O)O)NC(=O)[C@@H]1CNCC[C@H]1NC(=O)C[C@@H](NC(=O)C[C@H](Cc1c[nH]c2ccccc12)NC(=O)[C@@H]1CNCC[C@H]1N)C(C)C -4.48%
CC(C)C[C@@H](CC(=O)N[C@H](CC(=O)N[C@@H]1CCCC[C@H]1C(=O)N[C@H](CC(=O)N[C@@H](CCC(=O)O)CC(=O)O)CC(C)C)C(C)C)NC(=O)[C@@H]1CNCC[C@H]1N 7.25%
NCCC[C@@H](CC(=O)N[C@@H]1CCNC[C@H]1C(=O)N[C@H](CC(=O)N[C@@H](CCC(=O)O)CC(=O)O)Cc1ccccc1)NC(=O)C[C@H](Cc1ccccc1)NC(=O)[C@@H]1CNCC[C@H]1N -14.2%
CC(C)C[C@@H](CC(=O)N[C@@H](CCC(=O)O)CC(=O)O)NC(=O)[C@@H]1CCCC[C@H]1NC(=O)C[C@@H](NC(=O)C[C@H](CO)NC(=O)[C@@H]1CNCC[C@H]1N)C(C)C 0.714%
CC(C)[C@@H](CC(=O)N[C@@H]1CCNC[C@H]1C(=O)N[C@H](CC(=O)N[C@@H](CCC(=O)O)CC(=O)O)Cc1ccccc1)NC(=O)C[C@H](CO)NC(=O)[C@@H]1CCCC[C@H]1N -1.52%
NCCC[C@@H](CC(=O)N[C@@H]1CCNC[C@H]1C(=O)N[C@H](CC(=O)N[C@@H](CCC(=O)O)CC(=O)O)Cc1c[nH]c2ccccc12)NC(=O)C[C@H](CO)NC(=O)[C@@H]1CCCC[C@H]1N -10.7%
NCCC[C@@H](CC(=O)N[C@@H]1CCCC[C@H]1C(=O)N[C@H](CC(=O)N[C@@H](CCC(=O)O)CC(=O)O)Cc1c[nH]c2ccccc12)NC(=O)C[C@H](CO)NC(=O)[C@@H]1CNCC[C@H]1N 7.68%
CC(C)[C@@H](CC(=O)N[C@@H]1CCNC[C@H]1C(=O)N[C@H](CC(=O)N[C@@H](CCC(=O)O)CC(=O)O)Cc1ccccc1)NC(=O)C[C@H](CO)NC(=O)[C@@H]1CNCC[C@H]1N 8.91%
CC(C)C[C@@H](CC(=O)N[C@@H](CCC(=O)O)CC(=O)O)NC(=O)[C@@H]1CCCC[C@H]1NC(=O)C[C@@H](NC(=O)C[C@H](CO)NC(=O)[C@@H]1CCCC[C@H]1N)C(C)C 8.86%
CC(C)[C@@H](CC(=O)N[C@@H]1CCNC[C@H]1C(=O)N[C@H](CC(=O)N[C@@H](CCC(=O)O)CC(=O)O)Cc1c[nH]c2ccccc12)NC(=O)C[C@H](Cc1c[nH]c2ccccc12)NC(=O)[C@@H]1CCCC[C@H]1N -8.67%
CC(C)C[C@@H](CC(=O)N[C@H](CC(=O)N[C@@H]1CCCC[C@H]1C(=O)N[C@H](CC(=O)N[C@@H](CCC(=O)O)CC(=O)O)CC(C)C)C(C)C)NC(=O)[C@@H]1CCCC[C@H]1N -6.2%
